Experimental findings from the supplement of paper PMC7366291 are described below.

What all share (conditions): 25 µM; exposure: 24-48 hpf
Experiment [1] concerns Danio rerio Tg(wt1b:EGFP) embryo, pronephros. The experiment in a line: glomerular separation, fold change vs DMSO control; higher = glomeruli further apart (abnormal). The method in brief:
(§1)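 Dechorionated Tg(wt1b:EGFP) zebrafish embryos were treated with 25 μM compound in 0.5% DMSO, in HEPES-buffered E3 with 0.003% PTU, from 24 to 48 hpf at 28.5°C. On maximum projections of dorsal pronephros images, 16 hand-placed reference points in Fiji gave distances and angles, and values more than 2 SD from the feature mean were left out. Results are fold changes over the mean of same-day DMSO-treated embryos.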

Experiment [2] has the same test system. Nature of the experiment: glomerular width (mean of left and right), fold change vs DMSO control; higher = wider glomerulus. The method in brief:
as §1

The test system is the same in experiment [3]. The experiment in a line: fraction of imaged embryos annotated as normal kidney; higher = less nephrotoxic; extreme values may be limits of the assay. The method in brief: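 The read-out is the proportion of embryos in each treatment manually annotated as normal-kidney. Exposure ran from 24 to 48 hpf at 28.5°C in 12-well plates, using dechorionated Tg(wt1b:EGFP) zebrafish embryos in 5 mM HEPES-buffered E3 with 0.003% PTU, 0.5% DMSO and 25 μM compound. For imaging, larvae were anaesthetised with tricaine, positioned dorsally in agarose-filled 96-well plates and captured by widefield fluorescence (470 nm, 10 z-slices), with scoring done on maximum projections.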

Experiment [4] has the same test system. Nature of the experiment: pronephric angle neck segment to proximal convoluted tubule (mean of left and right), fold change vs DMSO control; higher = larger pronephric angle. The method in brief: as §1

Structures can show the parent of a compound that is named as a salt. ± gives the standard deviation or the standard deviation of the averaged measurements.

With `CN1CCN2c3ncccc3Cc3ccccc3C2C1` (configuration not stated) [Mirtazapine], the glomerular separation in experiment [1] turned out to be 0.964 ± 0.35. This compound registered a glomerular width in experiment [2] of 0.98 ± 0.037. In addition, the “fraction of imaged embryos annotated as normal kidney” value (“fraction of imaged embryos annotated” below) in experiment [3] amounted to 1. Besides, the “pronephric angle neck segment” value in experiment [4] is 0.994 ± 0.056.
For the compound `O=C(O)CCNC(=O)c1ccc(/N=N/c2ccc(O)c(C(=O)O)c2)cc1` [Balsalazide Sodium], the glomerular separation in experiment [1] was determined as 0.832 ± 0.29. Moreover, in experiment [2], the glomerular width came to 1.03 ± 0.012. The “fraction of imaged embryos annotated” value in experiment [3] was found to be 0.833. Besides, in experiment [4], the “pronephric angle neck segment” value stood at 1.08 ± 0.012.
For the compound `CNCC[C@@H](Oc1ccccc1C)c1ccccc1` [Tomoxetine hydrochloride], in experiment [1], the glomerular separation came out at 1.04 ± 0.55. Further, in experiment [2], the glomerular width was determined as 0.979 ± 0.023. Also, the “fraction of imaged embryos annotated” value in experiment [3] came out at 0.75. The “pronephric angle neck segment” value in experiment [4] was found to be 1 ± 0.022.
